In the supplement of paper PMC6555819:

Experiments:
Assay in all cases: PBM binding z-score (relative to random genomic background probes); higher = stronger binding; sequences stand for … in GC…GCGATTGACAGCGTAGAATGAAGG
[1] = tested on: FXR:RXRa (NR concentration 270 nM, RXRa partner concentration 90 nM)
Procedure, shortened: (§1)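 Random background probes are the reference for binding z-scores. These scores derive from regression-normalized fluorescence on custom Agilent 4×180K protein-binding microarrays incubated 1 h with ligand-free nuclear receptor dimers. Binding was detected with antibodies against each partner (one per run).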

[2] = tested on: LXRa:RXRa (NR concentration 270 nM, RXRa partner concentration 90 nM)
Procedure, shortened: as §1

[3] = tested on: LXRa homodimer (NR concentration 270 nM)
Procedure, shortened: as §1

[4] = tested on: LXRb:RXRa (NR concentration 270 nM, RXRa partner concentration 90 nM)
Procedure, shortened: as §1

[5] = tested on: PPARa:RXRa (NR concentration 270 nM, RXRa partner concentration 90 nM)
Procedure, shortened: as §1

[6] = tested on: PPARg:RXRa (NR concentration 180 nM, RXRa partner concentration 90 nM)
Procedure, shortened: as §1

[7] = tested on: PPARg:RXRa 270nM:90nM, anti-RXR (NR concentration 270 nM, RXRa partner concentration 90 nM)
Procedure, shortened: as §1

[8] = tested on: PPARg:RXRa 30nM:10nM, anti-RXR (NR concentration 30 nM, RXRa partner concentration 10 nM)
Procedure, shortened: as §1

[9] = tested on: PPARg:RXRa 90nM:30nM, anti-RXR (NR concentration 90 nM, RXRa partner concentration 30 nM)
Procedure, shortened: as §1

[10] = tested on: PPARg:RXRa DBDmut IVT, anti-RXR (DBD mutation: RXRa K156A/R161A, NR concentration 270 nM, RXRa partner concentration 90 nM)
Procedure, shortened: as §1

[11] = tested on: PPARg:RXRa IVT, anti-PPARg (NR concentration 270 nM, RXRa partner concentration 90 nM)
Procedure, shortened: as §1

[12] = tested on: PPARg homodimer (NR concentration 180 nM)
Procedure, shortened: as §1

[13] = tested on: PXR:RXRa (NR concentration 270 nM, RXRa partner concentration 90 nM)
Procedure, shortened: as §1

[14] = tested on: PXR homodimer (NR concentration 270 nM)
Procedure, shortened: as §1

[15] = tested on: RARa:RXR (NR concentration 270 nM, RXRa partner concentration 90 nM)
Procedure, shortened: as §1

[16] = tested on: RARa homodimer (NR concentration 270 nM)
Procedure, shortened: as §1

[17] = tested on: RARb:RXRa (NR concentration 270 nM, RXRa partner concentration 90 nM)
Procedure, shortened: as §1

Row | Sequence | PBM binding z-score [1] | PBM binding z-score [2] | PBM binding z-score [3] | PBM binding z-score [4] | PBM binding z-score [5] | PBM binding z-score [6] | PBM binding z-score [7] | PBM binding z-score [8] | PBM binding z-score [9] | PBM binding z-score [10] | PBM binding z-score [11] | PBM binding z-score [12] | PBM binding z-score [13] | PBM binding z-score [14] | PBM binding z-score [15] | PBM binding z-score [16] | PBM binding z-score [17]
1 | CTATGTAGGTTAAGGGGCTCATTCAGTTTGAAAG | 0.164 | 0.226 | -0.199 | 1.35 | 4.02 | 6.99 | 6.59 | 4.66 | 6.73 | 7.02 | 6.52 | 1.36 | 0.403 | 0.167 | 0.505 | 0.222 | 0.689
2 | CCGAGTAGGTTACGAAGGGGCATTCAGTGCGAAT | 0.672 | 6.11 | -0.15 | 4.02 | 1.83 | 1.04 | 1.55 | -0.292 | 0.939 | 4.07 | 3.33 | 0.383 | 2.86 | 1.4 | 1.04 | 0.184 | 1.56
3 | CCGAGTAGGTTACGAGGGAGCATTCAGTGCGAAT | -0.0908 | 3.55 | -0.145 | 1.05 | 1.52 | 1.15 | 1.55 | 0.0513 | 0.563 | 4.73 | 3.51 | 0.106 | 0.602 | 0.000491 | 0.506 | -0.145 | 0.887
4 | CTATGTAGGTTAAGGGGGTCGTTCAGTTTGAAAG | 2.32 | 2.72 | 0.932 | 5.37 | 5.33 | 7.56 | 7.03 | 4.96 | 6.85 | 7.46 | 7.3 | 2.23 | 3.86 | 6.99 | 3.39 | 1.49 | 2.37
5 | CCGAGTAGGTTTCGAGGGGGCATTCAGTGCGAAT | 1.41 | 2.96 | 1.18 | 4.53 | 2.37 | -0.183 | 1.67 | 0.107 | 1.44 | 2.27 | 2.41 | 1.58 | 3.09 | 5.29 | 1.88 | 0.558 | 1.28
6 | CCGAGTAGGTTGCGAGGGGGCATTCAGTGCGAAT | 1.26 | 2.94 | 0.489 | 4.71 | 2.73 | 0.173 | 1.85 | 0.127 | 1.53 | 1.37 | 2.13 | 0.668 | 3.67 | 4.85 | 2.34 | 0.292 | 1.57
7 | TCGAGTAGGTTACGGCGGCATTCAGGGATGAAGA | -0.0492 | 0.356 | -0.342 | 0.0226 | 1.32 | 0.838 | 1.73 | 1.18 | 1.43 | 3.16 | 2.85 | -0.171 | -0.0606 | -0.885 | 0.128 | -1.2 | 0.794
8 | CTATGTAGGTTAAGGGGGTCATTCTGTTTGAAAG | 4.82 | 4.99 | 2.88 | 6.33 | 5.95 | 8.35 | 7.68 | 6 | 7.63 | 6.99 | 7.55 | 3.03 | 5.44 | 3.94 | 5.46 | 1.35 | 3.47
9 | CTATGTAGGTTAAGGGGGTCATGCAGTTTGAAAG | 5.42 | 4.98 | 1.95 | 6.22 | 6.35 | 9.11 | 8 | 6.71 | 8.07 | 7.51 | 7.75 | 4.7 | 5.74 | 8.41 | 6 | 1.78 | 3.79
10 | CTACGTAGGTTAAGGGGGTCATTCAGTTTGAAAG | 5.02 | 5.26 | 2.48 | 6.14 | 5.67 | 4.41 | 5.7 | 2.76 | 4.84 | 2.95 | 4.54 | 2.77 | 5.94 | 11.4 | 6.06 | 0.985 | 3.63
11 | CAATGTAGGTTAAGGGGGTCATTCAGTTTGAAAG | 3.39 | 5.38 | 3.82 | 6.46 | 6.05 | 8.91 | 8.13 | 6.58 | 8.44 | 7.92 | 7.9 | 7.74 | 6.21 | 13.1 | 6.32 | 4.17 | 3.72
12 | TCGAATAGGTTACGGGGGCATTCAGGGATGAAGA | 3.92 | 3.9 | 1.2 | 5.78 | 5.11 | 5.71 | 5.84 | 4.46 | 5.39 | 4.48 | 5.46 | 2.1 | 3.82 | 1.8 | 3.69 | 1.33 | 3.33
13 | CCGAGTAGGTTAAGAGGGGGCATTCAGTGCGAAT | 3.24 | 6.72 | 1.5 | 5.79 | 3.21 | 1.93 | 3.19 | 0.978 | 2.43 | 4.47 | 4.75 | 2.41 | 4.95 | 6.8 | 2.7 | 1.37 | 2.28
14 | TGGAGTAGGTTACGGGGGCATTCAGGGATGAAGA | 3.28 | 3.37 | 1.38 | 5.17 | 4.73 | 7.46 | 6.49 | 4.07 | 5.66 | 6.12 | 7.33 | 3.02 | 3.97 | 3.87 | 3.46 | 1.99 | 3.1
15 | TCTAGTAGGTTACGGGGGCATTCAGGGATGAAGA | 3.33 | 3.71 | 1.27 | 5.76 | 4.95 | 8 | 6.8 | 5.71 | 6.87 | 6.73 | 7 | 2.93 | 3.79 | 2.71 | 3.63 | 1.37 | 3.21
16 | CGATGTAGGTTAAGGGGGTCATTCAGTTTGAAAG | 5.57 | 4.7 | 3.53 | 6.23 | 5.85 | 8.23 | 7.56 | 6.22 | 7.61 | 7.27 | 7.49 | 5.88 | 6.1 | 13.5 | 6.18 | 4.27 | 3.65
17 | TCGAGTAGGTTACGGGGGCAATCAGGGATGAAGA | 1.97 | 2.28 | 0.238 | 4.49 | 4.14 | 6.62 | 5.6 | 3.37 | 4.85 | 4.86 | 6.27 | 1.35 | 2.64 | 0.755 | 2.99 | -0.0158 | 2.43
18 | CCAAGTAGGTTACGAGGGGGCATTCAGTGCGAAT | 3.42 | 7.37 | 1.65 | 6.39 | 4.05 | 4.83 | 4.89 | 2.33 | 3.81 | 6.86 | 6.44 | 2.19 | 5.04 | 6.14 | 3.18 | 1.41 | 2.52
19 | CTATGTAAGTTAAGGGGGTCATTCAGTTTGAAAG | 4.5 | 4.34 | 2.4 | 6.24 | 5.31 | 3.92 | 5.21 | 2.84 | 4.55 | 3.56 | 5.22 | 3.28 | 5.6 | 10.3 | 5.28 | 2.58 | 3.35
20 | CTATGTAGGTTAAGGGGGCCATTCAGTTTGAAAG | 1.41 | 1.83 | 0.578 | 4.2 | 4.65 | 7 | 6.86 | 4.73 | 6.88 | 7.13 | 7.17 | 1.77 | 2.69 | 3.67 | 2.17 | 0.379 | 1.94
21 | TCGAGTAGGTTTCGGGGGCATTCAGGGATGAAGA | 2.38 | 2.27 | 0.973 | 4.48 | 2.96 | 1.4 | 2.99 | 2.29 | 2.8 | 2.63 | 3.84 | 1.79 | 2.62 | 2.07 | 2.22 | 0.713 | 1.67
22 | CTATGTAGGTTAAGGCGGTCATTCAGTTTGAAAG | 1.17 | 2.21 | 1.95 | 1.37 | 3.24 | 4.29 | 4.25 | 1.38 | 3.3 | 6.74 | 6.69 | 0.855 | 1.37 | 2.41 | 0.782 | -0.289 | 1.62
23 | CTATGTAGGTTAAGGGGGTCAATCAGTTTGAAAG | 4.51 | 4.86 | 1.5 | 5.67 | 5.86 | 8.09 | 7.41 | 5.18 | 7.66 | 7.42 | 7.48 | 2.63 | 5.16 | 7.48 | 5.23 | 0.971 | 3.41
24 | CCGAGTACGTTACGAGGGGGCATTCAGTGCGAAT | 1.3 | 3.11 | 0.927 | 4.03 | 2.23 | 0.00178 | 0.968 | -0.231 | 0.521 | 0.709 | 1.25 | 1.37 | 3.35 | 6.19 | 2.07 | 0.384 | 1.29
25 | CTATGTAGGTTAAGGGGGGCATTCAGTTTGAAAG | 3.22 | 3.64 | 1.74 | 6.04 | 4.85 | 8.88 | 7.37 | 6.02 | 7.7 | 7.45 | 7 | 3.9 | 4.18 | 8.89 | 2.96 | 3.91 | 3.35
26 | TCGAGTATGTTACGGGGGCATTCAGGGATGAAGA | 2.26 | 2.6 | 0.591 | 4.72 | 2.9 | 1.94 | 3.22 | 2.44 | 3.35 | 2.87 | 3.97 | 0.827 | 2.87 | 1.12 | 2.43 | 0.107 | 2.01
27 | CTATGCAGGTTAAGGGGGTCATTCAGTTTGAAAG | 5.02 | 5.01 | 3 | 6.31 | 5.63 | 5.77 | 6.3 | 3.13 | 5.29 | 4.72 | 5.58 | 2.68 | 5.97 | 12.4 | 5.93 | 1.66 | 3.52
28 | CCGAGTAGGTTACGAGTGGGCATTCAGTGCGAAT | 0.0253 | 3.62 | -0.367 | 0.771 | 1.09 | 0.765 | 1.33 | -0.376 | 0.662 | 4.82 | 3.49 | 0.313 | 0.0829 | -0.15 | 0.124 | -0.322 | 0.921
29 | CTATGTAGGTTAAGGGGGTGATTCAGTTTGAAAG | 1.52 | 1.98 | 0.79 | 3.83 | 4.69 | 7.43 | 6.74 | 4.44 | 6.29 | 7.48 | 7.27 | 2.45 | 2.49 | 2.65 | 2.41 | 1.25 | 2.34
